In PubChem BioAssay (NCI) one finds growth inhibition data, which are given here for six compounds.

The nature of assay [1]: NCI Yeast Anticancer Drug Screen. Data for the mlh1 rad18 strain (AID 175). The conditions noted are these: S. cerevisiae mlh1 rad18 strain growth inhibition, stronger effect = higher value. In short, it runs like this:
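Read-out is yeast growth inhibition, calculated against vehicle-only controls. The compound was applied to a strain engineered with DNA damage repair alterations.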

Assay [2] in a line: NCI Yeast Anticancer Drug Screen. Data for the rad50 strain (AID 155).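 Further: 0% = growth of vehicle-only cultures of the same strain.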 Particulars: S. cerevisiae rad50 strain growth inhibition, stronger effect = higher value. In short, it runs like this: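 Vehicle-treated cultures provide the reference for the growth inhibition reported for compound-exposed, repair-deficient yeast.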
Assay [3] in a line: NCI Yeast Anticancer Drug Screen. Data for the mec2-1 strain (AID 157). The conditions noted are these: S. cerevisiae mec2-1 strain, stronger effect = higher value. In short, it runs like this: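 Strain: mec2-1 (DNA repair/cell cycle alteration). Compound exposure, then growth measured; inhibition expressed relative to vehicle.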
Assay [4] can be described thus: NCI Yeast Anticancer Drug Screen. Data for the sgs1 mgt1 strain (AID 161).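 Further: 0% = growth of cultures given vehicle only.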 The conditions noted are these: S. cerevisiae sgs1 mgt1 strain, stronger effect = higher value. Summed up:
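Test agents were incubated with a DNA-repair-mutant yeast strain. Growth was then read and compared against vehicle-treated controls.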

Assay [5] can be described thus: NCI Yeast Anticancer Drug Screen. Data for the cln2 rad14 strain (AID 165).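 Further: 0% = growth equal to vehicle treated cultures.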 Particulars: S. cerevisiae cln2 rad14 strain, stronger effect = higher value. In short, it runs like this:
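Compounds are applied to the cln2 rad14 yeast strain, and growth is then compared with that of vehicle-treated cultures to give inhibition.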

Assay [6] is described as follows: NCI Yeast Anticancer Drug Screen. Data for the bub3 strain (AID 167). The conditions noted are these: S. cerevisiae bub3 mutant strain, stronger effect = higher value. In short, it runs like this: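 Mutant yeast screening strain plus compound; vehicle-treated cultures serve as the 0% inhibition reference.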
[7] abbreviates: at 5.0 µM (retest, dose inferred, filed as 0.5).
The mark [8] stands for this setting: at 50.0 µM (retest, dose inferred, filed as 5.0).

Molecules are shown by their SMILES. Values joined by “and” are separate entries in the source; they are usually repeats but may differ in a detail not shown here. Equal values may be shown once. About 79,000 compounds went through this panel and 15% of them were active in at least one assay; those are over-represented in the sample as a whole. More than one record can exist for a structure, and the calls need not agree. Active and inactive are the calls of the source. No stated cut-off is given here; in the data, active means growth inhibition above about 70%; inactive means the rest.

In the case of `O=C(O)c1ccccc1.[Ag]`, the growth inhibition is 99% (active) and 40% (inactive) in assay [1] (setting [7]); 99% (active) and 100% (active) in assay [1] (setting [8]); 90.8% (active) and 91.3% (active) in assay [1] (at 50.0 µM).

`Cc1nc(Cl)c(CBr)c(Cl)n1`: the growth inhibition in assay [2] (setting [7]) is 38% (inactive); in assay [2] (setting [8]), 99% (active); in assay [2] (at 50.0 µM), 67.8% (inactive); in assay [3] (setting [7]), 44% (inactive); in assay [3] (setting [8]), 100% (active); in assay [3] (at 50.0 µM), 70.2% (active). Besides, the growth inhibition is 43% (inactive) in assay [4] (setting [7]); 100% (active) in assay [4] (setting [8]); 32.6% (inactive) in assay [4] (at 50.0 µM); 40% (inactive) in assay [5] (setting [7]); 100% (active) in assay [5] (setting [8]); 33.8% (inactive) in assay [5] (at 50.0 µM). Further, the growth inhibition in assay [6] (setting [7]) is 54% (inactive); in assay [6] (setting [8]), 100% (active); in assay [6] (at 50.0 µM), 52.5% (inactive); in assay [1] (setting [7]) it was 50% (inactive); in assay [1] (setting [8]), 99% (active).

Regarding `CCN(CC)CC.CCOc1ccc(NC(=O)N=C=[N-])cc1.[CH-]1CCCCC1.[CH-]1CCCCC1.[CH-]1CCCCC1.[Cl-].[Sn+4]`, the growth inhibition in assay [2] (setting [7]) was 99% (active); in assay [2] (setting [8]), 99% (active); in assay [2] (at 50.0 µM), 87.2% (active); in assay [3] (setting [7]) it was 100% (active); in assay [3] (setting [8]), 99% (active); in assay [3] (at 50.0 µM) it was 88.4% (active). Further, the growth inhibition in assay [4] (setting [7]) was 99% (active); in assay [4] (setting [8]), 99% (active); in assay [4] (at 50.0 µM), 90.2% (active); in assay [5] (setting [7]), 99% (active); in assay [5] (setting [8]), 99% (active); in assay [5] (at 50.0 µM), 89.5% (active). The growth inhibition is 99% (active) in assay [6] (setting [7]); 99% (active) in assay [6] (setting [8]); 89.2% (active) in assay [6] (at 50.0 µM); 99% (active) in assay [1] (setting [7]); 99% (active) in assay [1] (setting [8]).

With `C=Cc1ccccc1` (tested in a mixture with another compound), the growth inhibition is -1% (inactive) in assay [2] (setting [7]); 2% (inactive) in assay [2] (setting [8]); 16.1% (inactive) and 1.1% (inactive) and -7.7% (inactive) in assay [2] (at 50.0 µM); -6% (inactive) in assay [3] (setting [7]); 0% (inactive) in assay [3] (setting [8]); -1.35% (inactive) and 6.9% (inactive) and -3.75% (inactive) in assay [3] (at 50.0 µM). The growth inhibition was -2% (inactive) in assay [4] (setting [7]); -1% (inactive) in assay [4] (setting [8]); -11.2% (inactive) and -6.85% (inactive) and -12.4% (inactive) in assay [4] (at 50.0 µM); -3% (inactive) in assay [5] (setting [7]); 3% (inactive) in assay [5] (setting [8]); 1.25% (inactive) and -3.6% (inactive) and 2.15% (inactive) in assay [5] (at 50.0 µM). Further, the growth inhibition in assay [6] (setting [7]) was -5% (inactive); in assay [6] (setting [8]), -4% (inactive); in assay [6] (at 50.0 µM), 23.4% (inactive) and 14.5% (inactive) and 6.1% (inactive).

With `FC1(F)C(Cl)=[C]([Hg][C]2=C(Cl)C(F)(F)C(F)(F)C(F)(F)C2(F)F)C(F)(F)C(F)(F)C1(F)F`, the growth inhibition was 45% (inactive) in assay [2] (setting [7]); 98% (active) in assay [2] (setting [8]); 98.6% (active) in assay [2] (at 50.0 µM); 66% (inactive) in assay [3] (setting [7]); 99% (active) in assay [3] (setting [8]); 51.1% (inactive) in assay [3] (at 50.0 µM). The growth inhibition in assay [4] (setting [7]) was 58% (inactive); in assay [4] (setting [8]), 99% (active); in assay [4] (at 50.0 µM) it was 99.7% (active); in assay [5] (setting [7]) it was 57% (inactive); in assay [5] (setting [8]), 99% (active); in assay [5] (at 50.0 µM), 19.9% (inactive). The growth inhibition in assay [6] (setting [7]) was 69% (inactive); in assay [6] (setting [8]), 99% (active); in assay [6] (at 50.0 µM), 75% (active).

Consider `O=C1C2CCN(CC2)C1CN1CCOCC1` (centres undefined), for which the growth inhibition in assay [2] (setting [7]) was 15% (inactive); in assay [2] (setting [8]) it was 22% (inactive); in assay [2] (at 50.0 µM), 88.3% (active); in assay [3] (setting [7]) it was 22% (inactive); in assay [3] (setting [8]) it was -8% (inactive); in assay [3] (at 50.0 µM), 90.8% (active). In addition, the growth inhibition in assay [4] (setting [7]) is 3% (inactive); in assay [4] (setting [8]), 8% (inactive); in assay [4] (at 50.0 µM), 87.2% (active); in assay [5] (setting [7]), 10% (inactive); in assay [5] (setting [8]) it was 11% (inactive); in assay [5] (at 50.0 µM), 19.2% (inactive). The growth inhibition in assay [6] (setting [7]) was -1% (inactive); in assay [6] (setting [8]) it was 2% (inactive); in assay [6] (at 50.0 µM) it was 89.1% (active); in assay [1] (setting [7]), 10% (inactive); in assay [1] (setting [8]) it was 16% (inactive).
